Assay results published in PubChem BioAssay (NCI).
Where “and” joins values, the source holds several entries; their conditions need not be identical. Equal entries are not always repeated. About 83,000 compounds went through this panel and 20% of them were active in at least one assay; those are over-represented in the sample as a whole.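 Growth was measured after 48 h exposure to one concentration of compound in 96-well plates. Values under 10 count as active.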 Calls of active or inactive are those of the source.

Legend:
Experiment in all cases: NCI-60 one-dose screen, 48 h (100 = growth as untreated, 0 = no growth, -100 = all killed)
HCT-15 colon = system: HCT-15 colon
HT29 colon = system: HT29 colon
SNB-75 CNS = system: SNB-75 CNS
SNB-19 CNS = system: SNB-19 CNS
U251 CNS = system: U251 CNS
PC-3 prostate = system: PC-3 prostate
SK-MEL-5 melanoma = system: SK-MEL-5 melanoma
UACC-62 melanoma = system: UACC-62 melanoma
LOX IMVI melanoma = system: LOX IMVI melanoma
SK-MEL-28 melanoma = system: SK-MEL-28 melanoma
SK-MEL-2 melanoma = system: SK-MEL-2 melanoma
EKVX NSCLC = system: EKVX NSCLC
SN12C renal = system: SN12C renal
UO-31 renal = system: UO-31 renal
TK-10 renal = system: TK-10 renal
ACHN renal = settings: 10 µM unless noted
A498 renal = system: A498 renal
CCRF-CEM leukemia = settings: 10 µM unless noted
MOLT-4 leukemia = system: MOLT-4 leukemia
CAKI-1 renal = settings: 10 µM unless noted

Measured: growth

CC(=O)/C=C/c1ccc(N(C)Cc2ccc(C(C)(C)C)cc2)cc1
inactive: HCT-15 colon; 10 µM 87.5% | HT29 colon; 10 µM 78.1% | SNB-75 CNS; 10 µM 102% | SNB-19 CNS; 10 µM 110% | U251 CNS; 10 µM 89.8% | PC-3 prostate; 10 µM 77.6% | SK-MEL-5 melanoma; 10 µM 74.7% | UACC-62 melanoma; 10 µM 78.8% | LOX IMVI melanoma; 10 µM 80.1% | SK-MEL-28 melanoma; 10 µM 92.5% | SK-MEL-2 melanoma; 10 µM 99.7% | EKVX NSCLC; 10 µM 106% | SN12C renal; 10 µM 90.6% | UO-31 renal; 10 µM 78.5% | TK-10 renal; 10 µM 115% | ACHN renal 98.4% | A498 renal; 10 µM 87.9% | MOLT-4 leukemia; 10 µM 62.2%
active: HCT-15 colon; 100 µM -36.9% | HT29 colon; 100 µM -10.7% | SNB-75 CNS; 100 µM -59.5% | SNB-19 CNS; 100 µM -31.2% | U251 CNS; 100 µM -100% | PC-3 prostate; 100 µM -26.1% | SK-MEL-5 melanoma; 100 µM -100% | UACC-62 melanoma; 100 µM -57.1% | LOX IMVI melanoma; 100 µM -100% | SK-MEL-28 melanoma; 100 µM -82.3% | SK-MEL-2 melanoma; 100 µM -69.2% | EKVX NSCLC; 100 µM -39.2% | SN12C renal; 100 µM -81.1% | UO-31 renal; 100 µM -100% | TK-10 renal; 100 µM -13.7% | A498 renal; 100 µM -95.6% | CCRF-CEM leukemia -12.1% [100 µM] | MOLT-4 leukemia; 100 µM -38.9%

Cc1ccc(-c2nc(SCC(=O)c3ccc(C#N)cc3)[nH]c(=O)c2C#N)cc1
inactive: HCT-15 colon; 10 µM unless noted 105% | HT29 colon; 10 µM unless noted 97.9% | SNB-75 CNS; 10 µM unless noted 87.5% | SNB-19 CNS; 10 µM unless noted 106% | U251 CNS; 10 µM unless noted 100% | PC-3 prostate; 10 µM unless noted 104% | SK-MEL-5 melanoma; 10 µM unless noted 114% | UACC-62 melanoma; 10 µM unless noted 99.2% | LOX IMVI melanoma; 10 µM unless noted 92.9% | SK-MEL-28 melanoma; 10 µM unless noted 103% | SK-MEL-2 melanoma; 10 µM unless noted 104% | EKVX NSCLC; 10 µM unless noted 113% | SN12C renal; 10 µM unless noted 108% | UO-31 renal; 10 µM unless noted 76.7% | TK-10 renal; 10 µM unless noted 99.7% | ACHN renal 96.1% | CAKI-1 renal 93.4% | A498 renal; 10 µM unless noted 105% | CCRF-CEM leukemia 114% | MOLT-4 leukemia; 10 µM unless noted 110%

CN(C)CCN1C(=O)c2c(c3c4ccccc4n4c3c3c2c2ccccc2n3C2CC(O)C(O)C4(C)O2)C1=O (stereo not drawn)
inactive: HCT-15 colon; 10 µM unless noted 15.5% | SNB-75 CNS; 10 µM unless noted 23.3% | SNB-19 CNS; 10 µM unless noted 17.1% | U251 CNS; 10 µM unless noted 17.9% | PC-3 prostate; 10 µM unless noted 30.2% | SK-MEL-5 melanoma; 10 µM unless noted 34.4% | UACC-62 melanoma; 10 µM unless noted 21.8% | SK-MEL-28 melanoma; 10 µM unless noted 64.5% | SK-MEL-2 melanoma; 10 µM unless noted 32.6% | EKVX NSCLC; 10 µM unless noted 46.8% | SN12C renal; 10 µM unless noted 22.1% | UO-31 renal; 10 µM unless noted 24.1% | TK-10 renal; 10 µM unless noted 24.6% | CAKI-1 renal 19.6% | A498 renal; 10 µM unless noted 32% | CCRF-CEM leukemia 31.1%
active: HT29 colon; 10 µM unless noted 6.62% | LOX IMVI melanoma; 10 µM unless noted 1.87% | ACHN renal -12.6% | MOLT-4 leukemia; 10 µM unless noted 0.948%

CC(C)(C)CC(N)=O
inactive: HCT-15 colon; 10 µM unless noted 94.9% | HT29 colon; 10 µM unless noted 102% | SNB-75 CNS; 10 µM unless noted 96.4% | SNB-19 CNS; 10 µM unless noted 101% | U251 CNS; 10 µM unless noted 95.1% | PC-3 prostate; 10 µM unless noted 97.9% | SK-MEL-5 melanoma; 10 µM unless noted 94.1% | UACC-62 melanoma; 10 µM 103% | UACC-62 melanoma; 100 µM 79.5% and 18.4% | LOX IMVI melanoma; 10 µM unless noted 98.1% | SK-MEL-28 melanoma; 10 µM unless noted 102% | SK-MEL-2 melanoma; 10 µM unless noted 102% | SN12C renal; 10 µM unless noted 102% | UO-31 renal; 10 µM unless noted 104% | TK-10 renal; 10 µM 100% | TK-10 renal; 100 µM 105% and 103% | ACHN renal 96.9% | CAKI-1 renal 94.4% | A498 renal; 10 µM unless noted 90.7% | CCRF-CEM leukemia 102% | MOLT-4 leukemia; 10 µM unless noted 108%

O=C(/C=C/c1cccc(Oc2ccc(Cl)cc2)c1)c1ccccc1
active: HCT-15 colon; 100 µM -72.6% | HT29 colon; 100 µM -67% | SNB-75 CNS; 100 µM -94.8% | SNB-19 CNS; 100 µM -77.3% | U251 CNS; 100 µM -100% | PC-3 prostate; 100 µM -72.3% | SK-MEL-5 melanoma; 100 µM -97.3% | UACC-62 melanoma; 100 µM -71.9% | LOX IMVI melanoma; 100 µM -99.3% | SK-MEL-28 melanoma; 100 µM -82.2% | SK-MEL-2 melanoma; 100 µM -59.8% | EKVX NSCLC; 100 µM -79.6% | SN12C renal; 100 µM -63.7% | UO-31 renal; 100 µM -99.8% | TK-10 renal; 100 µM -99.2% | A498 renal; 100 µM -95.3% | CCRF-CEM leukemia -10.5% [100 µM] | MOLT-4 leukemia; 100 µM -2.97%
inactive: HCT-15 colon; 10 µM 80.8% | HT29 colon; 10 µM 84.2% | SNB-75 CNS; 10 µM 82.8% | SNB-19 CNS; 10 µM 90.5% | U251 CNS; 10 µM 76% | PC-3 prostate; 10 µM 84.5% | SK-MEL-5 melanoma; 10 µM 105% | UACC-62 melanoma; 10 µM 100% | LOX IMVI melanoma; 10 µM 38.2% | SK-MEL-28 melanoma; 10 µM 101% | SK-MEL-2 melanoma; 10 µM 109% | EKVX NSCLC; 10 µM 110% | SN12C renal; 10 µM 111% | UO-31 renal; 10 µM 86.2% | TK-10 renal; 10 µM 105% | ACHN renal 99.3% | A498 renal; 10 µM 99.2% | MOLT-4 leukemia; 10 µM 62.6%

Cc1ccc(-c2nc3nc(-c4ccc(Cl)cc4)nc(N4CCCNCC4)c3o2)cc1
active: HCT-15 colon; 10 µM unless noted -81.5% | HT29 colon; 10 µM unless noted -82.4% | SNB-75 CNS; 10 µM unless noted -10.4% | SNB-19 CNS; 10 µM unless noted -89.7% | U251 CNS; 10 µM unless noted -86.9% | PC-3 prostate; 10 µM unless noted -79.8% | LOX IMVI melanoma; 10 µM unless noted -83.2% | SN12C renal; 10 µM unless noted -86% | UO-31 renal; 10 µM unless noted -78.7% | ACHN renal -98.9% | CAKI-1 renal -92.3% | CCRF-CEM leukemia -72.6% | MOLT-4 leukemia; 10 µM unless noted -71.2%
inactive: SK-MEL-5 melanoma; 10 µM unless noted 92.8% | UACC-62 melanoma; 10 µM unless noted 95.6% | SK-MEL-28 melanoma; 10 µM unless noted 108% | SK-MEL-2 melanoma; 10 µM unless noted 103% | EKVX NSCLC; 10 µM unless noted 123% | TK-10 renal; 10 µM unless noted 29.7% | A498 renal; 10 µM unless noted 95.2%
